# Measured values reported in article PMC5540273 (PLoS ONE, 2017).
# Tests used:
# Conditions in all cases: concentration: 1 μM,replicates: in singlicate; n = 1
# CAMK1 = tested on: CAMK1
# CAMK2A = tested on: CAMK2A
# CAMK2B = tested on: CAMK2B
# CAMK2D = tested on: CAMK2D
# CAMK2G = tested on: CAMK2G
# CAMK4 = tested on: CAMK4
# CAMKK1 = tested on: CAMKK1
# CAMKK2 = tested on: CAMKK2
# CASK = tested on: CASK
# CDC2L1 = tested on: T1, CDC2L1
# T1 construct: gene CDK11B
# CDC2L2 = tested on: CDC2L2
# CDC2L5 = tested on: T2, CDC2L5
# T2 construct: gene CDK13
# CDK11 = tested on: T3, CDK11
# T3 construct: gene CDK19
# CDK2 = tested on: CDK2
# CDK3 = tested on: CDK3
# CDK4-cyclinD1 = tested on: CDK4-cyclinD1
# CDK4-cyclinD3 = tested on: CDK4-cyclinD3
# CDK4 = tested on: CDK4
# CDK5 = tested on: CDK5
# CDK7 = tested on: CDK7
# 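Also: KINOMEscan kinase panel screen.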
SMILES,%Inh (CAMK1),%Inh (CAMK2A),%Inh (CAMK2B),%Inh (CAMK2D),%Inh (CAMK2G),%Inh (CAMK4),%Inh (CAMKK1),%Inh (CAMKK2),%Inh (CASK),%Inh (CDC2L1),%Inh (CDC2L2),%Inh (CDC2L5),%Inh (CDK11),%Inh (CDK2),%Inh (CDK3),%Inh (CDK4-cyclinD1),%Inh (CDK4-cyclinD3),%Inh (CDK4),%Inh (CDK5),%Inh (CDK7)
CCn1c(-c2nonc2N)nc2c(C#CC(C)(C)O)nc(OCCN)cc21.Cl.Cl [GSK902056],0%,0%,0%,0%,10%,0%,11%,0%,31%,0%,3%,0%,1%,0%,22%,0%,0%,0%,0%,0%
Cc1cc2cn[nH]c2cc1-c1cccc2c(N)c(C(N)=O)nnc12,47%,0%,5%,8%,15%,27%,29%,7%,23%,2%,32%,0%,1%,24%,43%,8%,35%,18%,88%,0%
CCN(CC)CCCCNc1ncc2cc(-c3c(Cl)cccc3Cl)c(NC(=O)NC(C)(C)C)nc2n1,9%,0%,0%,9%,20%,20%,15%,23%,0%,0%,0%,9%,14%,8%,10%,0%,0%,9%,14%,34%
O=C(NCCCN1CCOC1=O)c1cnc(NCc2cc(Cl)ccc2Cl)nc1NC1CCCC1,33%,0%,2%,4%,6%,10%,4%,6%,–,1%,0%,0%,29%,0%,14%,4%,0%,12%,10%,14%
CNC(=O)c1ccccc1Sc1ccc2c(/C=C/c3ccccn3)n[nH]c2c1,9%,26%,24%,3%,12%,0%,16%,–,36%,0%,0%,0%,0%,1%,63%,0%,0%,0%,3%,25%
Nc1nc(Nc2ccccc2)cc(-c2ccc3c(N)n[nH]c3c2)n1 [GSK2225749],3%,0%,0%,0%,0%,0%,0%,0%,0%,0%,0%,0%,0%,0%,8%,0%,0%,0%,0%,7%
CCN(CC)CCOc1ccc(Nc2ncc3cc(-c4c(Cl)cccc4Cl)c(=O)n(C)c3n2)cc1 [SB-601273],51%,4%,0%,5%,29%,0%,20%,22%,22%,18%,43%,41%,90.1%,7%,9%,80%,48%,89%,0%,34%
C[C@@H](Oc1cc(-c2cnn(C3CCNCC3)c2)cnc1N)c1c(Cl)ccc(F)c1Cl,0%,12%,2%,16%,20%,0%,24%,24%,–,59%,55%,0%,29%,11%,12%,12%,0%,0%,12%,–
CC(C)N1C(=O)Cc2cc(Nc3ncc(C(F)(F)F)c(NCc4cccc(S(C)(=O)=O)c4)n3)ccc21,0%,22%,14%,5%,0%,0%,2%,23%,0%,0%,3%,7%,0%,0%,5%,26%,0%,35%,9%,52%
Cc1n[nH]c2ccc(-c3cc(OC[C@@H](N)Cc4ccccc4)cnc3-c3ccoc3)cc12.O=C(O)C(F)(F)F.O=C(O)C(F)(F)F [GSK507358],15%,0%,0%,28%,31%,0%,21%,32%,3%,0%,0%,0%,6%,0%,0%,0%,0%,10%,0%,0%
Cl.Cl.NC[C@H](Cc1ccc(C(F)(F)F)cc1)NC(=O)c1cc(Br)c(-c2ccnc3[nH]ccc23)s1 [GSK1487252],22%,0%,0%,7%,17%,0%,21%,37%,30%,0%,0%,0%,14%,3%,0%,14%,2%,0%,0%,0%
Cc1occc1-c1nc(N)c(OC[C@@H](N)Cc2c[nH]c3ccccc23)cc1-c1cc2c(C)n[nH]c2cn1 [GSK1660450],23%,46%,47%,44%,48%,0%,60%,77%,15%,0%,0%,0%,0%,0%,12%,0%,0%,0%,0%,75%
CN(C)CC(O)COc1ccc(Nc2nccc(-c3cnn4nc(N5CCOCC5)ccc34)n2)cc1 (centres unmarked) [GW767488],31%,25%,25%,32%,46%,0%,62%,51%,19%,20%,41%,50%,27%,–,9%,99.4%,98.3%,100%,6%,99.7%
C[C@@H]1CCN(C(=O)CC#N)C[C@@H]1N(C)c1ncnc2[nH]ccc12,21%,0%,–,0%,0%,0%,0%,0%,0%,2%,0%,0%,18%,0%,14%,0%,6%,0%,0%,2%
COc1ccc(C[C@@H](CN)NC(=O)c2cc(Br)c(-c3ccnc4[nH]ccc34)s2)cc1.Cl.Cl [GSK1389063],23%,7%,0%,26%,19%,13%,66%,64%,34%,0%,0%,0%,39%,6%,5%,0%,28%,0%,0%,72%
NC(=O)c1cc(-c2ccccc2)cc2c(C3CCNCC3)c[nH]c12 [GSK301362],30%,0%,0%,23%,19%,0%,0%,4%,18%,0%,17%,0%,6%,0%,16%,0%,3%,13%,0%,0%
Cc1ccc(-n2nc(C(C)(C)C)cc2NC(=O)Nc2ccc(OCCN3CCOCC3)c3ccccc23)cc1 [GW839464],4%,13%,13%,11%,3%,16%,12%,0%,14%,0%,13%,0%,100%,0%,11%,5%,0%,0%,5%,0%
O=C(NCCNc1ccnc(NCc2ccc(F)cc2)n1)c1cc2ccccc2s1 [GSK1379944],0%,0%,0%,1%,3%,0%,6%,0%,82%,0%,0%,0%,0%,68%,83%,84%,11%,1%,0%,0%
C[C@H]1Oc2cc(cnc2N)-c2c(nn(C)c2C#N)CN(C)C(=O)c2ccc(F)cc21,29%,5%,2%,0%,3%,67%,49%,61%,5%,0%,18%,0%,12%,21%,6%,0%,0%,0%,11%,0%
